Pf Dd2 inh: inhibitors of Plasmodium falciparum Dd2 growth; P. falciparum Dd2 growth, SYBR Green, 72 h; Potency, µM (doses to about 28.9 µM), hits mostly inhibitors; 120,000 tested, 4.3% active; AID 1347417; active means well fitted inhibition curve with a large enough effect; further: nearly all actives have a fitted effect of over 65% in size
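Infected erythrocytes (Dd2, 0.3% parasitemia, 2.5% hematocrit final) are added to compound in RPMI-1640/Albumax II medium, grown 72 h at 37C in low oxygen, then lysed with saponin/Triton-X containing SYBR Green and read by fluorescence.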
Numbers stand for hits; 0 = inactive; [ ] = dose if it differs, or a comment. The entries come from a sample that favours hits as a whole.

SMILES | Pf Dd2 inh
O=C(NCc1noc(Cc2cccs2)n1)C1COc2ccccc2C1 (stereo not drawn) | 0
CC(C)(C)c1ccc(C(=O)Nc2onc3c2CCCC3)cc1 | 7.94µM
Cn1c(=O)c2c(nc(SCC(=O)Nc3ccccc3)n2Cc2ccccc2F)n(C)c1=O | 0
Cc1ccc(-c2ccnc(N3CCC(N(C)Cc4ccon4)CC3)n2)c(C)n1 | 0
COc1ccc(-c2cn3c(n2)sc2cc(C(=O)Nc4cccc(SC)c4)ccc23)cc1 | 0
COC(=O)c1ccccc1NC(=O)CSc1nc(=O)cc(N)n1-c1ccccc1 | 0
O=C1NCCCCCN(C(=O)CN2CCCCCC2)[C@H]2CCC[C@@H]12 | 0
Cc1oc(-c2cccc(Cl)c2)nc1CN1CCC(C(=O)NCCCN2CCN(c3ccc(F)cc3)CC2)CC1 | 5.6µM
Cc1cc(C)n(CCC(=O)N2CCCCCC2c2nnc(-c3ccccc3)o2)n1 (stereo not drawn) | 0
COC[C@@H]1CN(C(=O)c2cccc3[nH]ccc23)C[C@H]1c1nc(C)no1 | 0
CCCN1CCN(CCCNC(=O)c2ccc3c(c2)sc2nc(-c4ccc(OC)cc4)cn23)CC1 | 1µM
COC(=O)Cc1c(C)c2ccc3c(c2oc1=O)CN(Cc1ccc(C)cc1)CO3 | 11µM
Cc1cccc(N(CC(=O)N2CC[C@@](C)(O)[C@@H](O)C2)S(C)(=O)=O)c1 | 0
COc1ccc(NC(=O)N2CCc3c(nc4cc(-c5ccccc5)[nH]n4c3=O)C2)c(C)c1 | 0
COCc1nc(-c2ccc(OC3CN(C(=O)c4ccc(OC)nc4)C3)cc2)no1 | 0
COc1cccc(NC(=O)CC2Nc3cc(C)c(C)cc3NC2=O)c1 (stereo not drawn) | 2.2µM
CCCCCCNC(=O)c1c[nH]c2ccc(S(=O)(=O)N(C)c3ccc(C(C)C)cc3)cc2c1=O | 0
Cc1oc(-c2ccccc2)nc1Cn1c(=O)cc(-c2ccccc2)c2c(C)nn(C)c21 | 10µM
O=C1CC(c2ccccc2)N(Cc2ccc(F)c(F)c2)CCCCCN1 (stereo not drawn) | 10µM
Cc1cnc(C(=O)N2CCCCCCNC(=O)[C@@H]3C[C@@H](C(=O)N4CCc5ccccc5C4)C[C@@H]32)cn1 | 0
COc1ccc(N2Cc3c(ncnc3N3CCOCC3)N(C)CC2=O)cc1 | 0
COC(=O)c1ccc(NC(=O)C(=O)NCCc2sc3nc(-c4ccc(OC)cc4)nn3c2C)cc1 | 0
CCO[C@H]1CN(C(=O)c2cc(N3CCCCC3)ccc2Cl)C[C@@H]1O | 0
COc1ccc(-c2cc(=O)oc3c4c(ccc23)OCN(Cc2ccccc2)C4)cc1 | 0.89µM
CCCCn1cc(S(=O)(=O)c2ccccc2)c(=O)c2cc(F)c(N3CCN(CCC)CC3)cc21 | 0
SMILES | Pf Dd2 inh
CCc1ccccc1NC(=O)Cn1c(SCc2ccc(F)cc2)nc2ccncc21 | 0
CCCn1c2ccccc2c2cnn(CC(=O)NCCCN(CC)c3ccccc3)c(=O)c21 | 0
O=C(CCn1cnnn1)Nc1cc(C(F)(F)F)cc(C(F)(F)F)c1 | 0
Cc1ccccc1OCc1nc2ccccc2n1Cc1ccccc1Cl | 0
CC(C)NC(=O)C[C@@H]1c2nc(NC(=O)N3CCOCC3)sc2C[C@@H]2[C@](C)(CO)[C@H](O)CC[C@]21C | 0
O=C(NCc1cccc(F)c1)C1CCCN(C(=O)N2CCOc3ccccc32)C1 (stereo not drawn) | 0
Cc1cccc(Cn2cc3c(=O)n(CC(=O)Nc4c(C)cccc4C)nc-3c3cc(F)ccc32)c1 | 0
Cc1cccc(C(=O)N2CCC(C(NC(=O)c3ccccc3)C(=O)N3CCCCC3)CC2)c1 (stereo not drawn) | 11.2µM
CCOc1ccc(CNC(=O)c2ccc3c(c2)c(C)c(C)n3Cc2ccc(Cl)cc2)cc1 | 0
Cc1ccc(C(=O)N2CCn3c(nn(-c4ccc(C(F)(F)F)cc4)c3=O)C2)cc1 | 0
O=C(CN1C(=O)NC2(CCOCC2)C1=O)NCCCc1ccccc1 | 0
CCOC(=O)Cn1c(C2CC(=O)N(c3ccc(C)cc3)C2)nc2ccccc21 (stereo not drawn) | 0
O=C(NC1CCCCC1)N1CCC(c2noc(-c3ccccn3)n2)C1 (stereo not drawn) | 0[5.79 µM]
O=C(c1ccccc1Cl)N1CCn2c(nn(-c3ccncc3)c2=O)C1 | 0
NCCc1cccc(CN2CCCC(COc3ccccc3F)C2)c1 (stereo not drawn) | 2µM
CCNC(=O)c1n[nH]c2c1CN(C(=O)c1ccc(C(F)(F)F)cc1)CC2 | 0
COCC[C@]1(O)CCN(C(=O)Cc2coc3cc(C)c(Cl)cc23)C[C@H]1C | 0
COc1ccc(C(=O)N[C@@H]2CN(c3ccncn3)C[C@H]2CN(C)C)cc1F | 0
COc1ccc(C(=O)Nc2cc(C(C)C)c(O)c(S(=O)(=O)c3ccc(OC)cc3)c2C)cc1 | 0
O=c1c2nc(NCc3ccccc3)ccc2ncn1Cc1ccccc1 | 0
COc1cc(C2C(C(=O)Nc3ccc(C)cc3C)=C(C)Nc3nc(SCc4ccccc4)nn32)cc(OC)c1OC (stereo not drawn) | 0
O=C1CCN(Cc2ccccc2)CCOCCN1 | 0
Cc1ccc2occ(CC(=O)Nc3ccc(S(N)(=O)=O)cc3)c2c1 | 0

Screening results: PubChem, National Center for Advancing Translational Sciences (NCATS)
